A selection: hits, their analogues and other compounds. The true share with any hit is near 2%.
M4 ag: agonists of human muscarinic M4 receptor (CHRM4). P08173. CHO-K1 hM4/Gqi5, Fluo-8 calcium fluorescence; vehicle 0%, full acetylcholine response 100%. activation, % at 3 µM. actives 0.14% (n = 360,000). AID 624127;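 active = activation above the run mean over all test wells plus 3 SD, cut at about 32% in these data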;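 note: peak over basal fluorescence ratio per well then scaled between controls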
Target sequence (P08173 whole entry, looked up): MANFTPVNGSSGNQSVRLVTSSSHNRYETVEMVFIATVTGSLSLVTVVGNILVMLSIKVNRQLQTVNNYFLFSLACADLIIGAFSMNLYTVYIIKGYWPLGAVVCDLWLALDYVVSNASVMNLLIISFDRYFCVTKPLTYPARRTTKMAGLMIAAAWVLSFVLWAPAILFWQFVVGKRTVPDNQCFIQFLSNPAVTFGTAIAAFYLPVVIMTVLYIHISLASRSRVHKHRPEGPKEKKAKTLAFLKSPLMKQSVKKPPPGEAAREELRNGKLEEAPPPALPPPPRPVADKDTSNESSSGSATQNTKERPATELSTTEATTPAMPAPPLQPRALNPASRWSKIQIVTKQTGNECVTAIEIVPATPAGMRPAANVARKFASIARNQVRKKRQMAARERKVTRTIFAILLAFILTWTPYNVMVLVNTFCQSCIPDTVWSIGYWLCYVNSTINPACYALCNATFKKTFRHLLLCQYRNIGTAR
M1 ag parental: M1 agonist counterscreen hit in parental CHO-K1 cells; Fluo-8 calcium fluorescence; scaled to maximal ATP response, vehicle zero; activation, % at 3 µM; actives 0.48% (n = 360,000); AID 602248; in the data active = activation above about 15%;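 note: untransfected CHO-K1 host cells lacking M1 receptor as counterscreen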
CHO-K1 Ca PAM: M1 PAM counterscreen hit in parental CHO-K1 cells | activation, % at 3 µM | actives 0.02% (n = 360,000) | ATP EC20, Fluo-8 calcium fluorescence; 0% at ATP EC20, 100% at ATP max;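 active = activation above the run cutoff, the mean activation of all test compounds plus 3 SD, cut at about 40% in these data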;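 note: peak over basal fluorescence ratio in a 140 s read after ATP addition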
CHO-K1 Ca antag: counter-screen for M1 antagonists: effect in parental CHO-K1 cells; ATP-induced calcium, Fluo-8 fluorescence; actives 0.6% (n = 360,000); inhibition, % at 3 µM;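 active = inhibition above a per-plate cutoff, the plate's mean sample inhibition plus 3 SD, cut at about 24% in these data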
CHRM4 PAM: positive allosteric modulators of human muscarinic M4 receptor | P08173 | CHO-K1 hM4/Gqi5, Fluo-8 calcium fluorescence, ACh EC20; 0% = ACh EC20, 100% = maximal ACh | activation, % at 3 µM | actives 0.4% (n = 360,000) | AID 624126;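 active = activation above its plate's cutoff, the mean activation of sample wells plus 3 SD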
CHRM4 antagonist: blocks acetylcholine activation of human M4 receptor; P08173; inhibition, % at 3 µM; CHO-hM4 cells, ACh EC80, Fluo-8 calcium fluorescence; AID 624125; actives 0.73% (n = 360,000);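 active = inhibition above its plate's cutoff, the mean inhibition of sample wells plus 3 SD, cut at about 27% in these data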
Hits are given with their value; i = inactive; ! = not active in a repeat.

SMILES	M4 ag	M1 ag parental	CHO-K1 Ca PAM	CHO-K1 Ca antag	CHRM4 PAM	CHRM4 antagonist
Cc1ccc(/C=C/C(=O)NCCCn2ccnc2)cc1	i	17.8	i	i	i	i
CC(=O)N1CCCN(Cc2cn(-c3ccc(C)cc3)nc2-c2cccc(C)c2)CC1	i	i	i	i	i	i
O=C(NCCn1cc(SCc2ccc(F)cc2)c2ccccc21)c1ccccc1F	i	i	i	i	i	28
O=C(N/N=C/c1cccnc1)/C(=C\c1cccs1)NC(=O)c1ccccc1	i	18.8	i	i	i	i
O=C(CNc1cccc(Cl)c1)c1ccc(Cl)cc1	i	i	i	i	i	i
O=C(N/N=C\c1cn(-c2ccccc2)nc1-c1ccccc1)c1ccc(Br)o1	i	i	i	i	i	27.1
CC1=C(C(=O)Nc2ccccc2)C(c2cc(CN3CCOCC3)cs2)C2=C(CCCC2=O)N1 (stereo not drawn)	i	i	i	i	i	i
CN(C)CCCN(C(=O)CCc1ccccc1)c1nc2ccc(Br)cc2s1	34	i	i	i	i	53
CCN(CC)CCNC(=O)c1ccc(NC(=O)c2cn(-c3ccc(F)cc3)nc2-c2cccc(OC)c2)cc1	i	i	i	i	i	48
O=C(c1ccccc1Oc1ccc([N+](=O)[O-])cc1)N1CCOCC1	i	i	i	24.5	i	i
COc1cccc(CNC(=O)Cc2c(C(=O)O)[nH]c3ccccc23)c1	i	i	i	i	i	i
CO/N=C/c1ccc(Sc2ccccc2)c([N+](=O)[O-])c1	i	i	i	25	i	i
N#CC1=C(N)OC(c2ccccc2)=C(C#N)C1c1ccc2c(c1)OCO2 (stereo not drawn)	i	i	i	i	i	i
CC(=O)c1cccc(-c2ccnc3c2CC(C(=O)NCC2CC2)O3)c1 (stereo not drawn)	i	i	i	i	i	i
COc1ccc(S(=O)(=O)N2CCCC2C(=O)n2nc(C)cc2C)cc1 (stereo not drawn)	i	i	i	30	i	i
CC(Nc1ncnc2ccccc12)c1ccccc1 (stereo not drawn)	i	i	i	24	i	i
COc1cccc(NC(=O)C2CC(=O)N(Cc3ccco3)C2)c1 (stereo not drawn)	i	i	i	i	21.4	i
Cc1nc2ccc(S(=O)(=O)CCC(=O)NCCc3ccccc3)cc2s1	i	i	i	i	i	i
Nn1c(SCC(=O)Nc2ccc(N3CCOCC3)cc2)nnc1C1CC1	i	i	i	i	i	i
CCCCNC(=S)N/N=C1\C(=O)c2cccc3cccc1c23	i	i	i	24.6	i	i
CC[C@H]1O[C@H](C)CC2=C1C(=O)OC(C)(C)O2	i	i	i	i	23	i
Cc1c(Br)c([N+](=O)[O-])nn1C(C)C(=O)NCc1ccco1 (stereo not drawn)	i	i	i	i	i	i
O=C(COC(=O)CCc1ccccc1)Nc1cc([N+](=O)[O-])ccc1F	i	i	i	i	i	i
C=CCN(CC=C)S(=O)(=O)c1ccc2nc(NC(=O)C(C)C)sc2c1	i	33	43	i	i	i
NC(=O)c1cccc(-c2cnc3c(Nc4cccc(OC(F)(F)C(F)F)c4)nccn23)c1	i	i	i	31	i	i
SMILES	M4 ag	M1 ag parental	CHO-K1 Ca PAM	CHO-K1 Ca antag	CHRM4 PAM	CHRM4 antagonist
O=C(OCc1ccccc1)N1C[C@H](O)[C@H](O)C[C@@H]1c1c(Cl)cccc1Br	i	i	i	i	i	i
O=C(Nc1cccc(F)c1)Nc1cccc(Cl)c1	i	16.5	i	30.4	i	i
Nc1nc(N2CCN(c3ccccn3)CC2)nc2ccccc12	i	i	i	i	i	27
O=C(NCc1ccco1)/C(=C/C=C\c1ccccc1)NC(=O)c1ccc(Br)o1	i	18	i	i	i	i
O=C(/C=C/c1cccs1)N1CCN(c2ccc(O)cc2)CC1	i	i	i	i	i	i
COc1ccc2oc(=N)c(-c3nnc4n3CCCCC4)cc2c1	i	i	i	i	i	i
CC1(C(=O)Nc2cnc3ccccc3c2)CCN1Cc1cc2ccccc2o1 (stereo not drawn)	i	i	i	34.8	i	i
O=C1c2ccccc2C(=O)N1CCCCN(C(=O)c1cc2ccccc2oc1=O)c1ccc(Cl)cc1	i	i	i	i	i	i
COc1cc([N+](=O)[O-])ccc1NC(=O)NCC1CCN(Cc2ccc(Cl)cc2)CC1	i	16.7	i	i	i	31.8
CC1CC(OC(=O)C(O)c2ccccc2)CC(C)(C)N1C (stereo not drawn)	i	i	i	i	i	41
O=C(NCc1ccccc1F)C1CCCN(C(=O)Nc2ccccc2)C1 (stereo not drawn)	i	i	i	i	i	i
O=C(Nc1cc2c(cc1Br)OCCO2)c1ccco1	i	i	i	i	i	i
Fc1ccc(CNC(=S)Nc2cccc(C(F)(F)F)c2)cc1	i	i	i	i	i	i
CN(C(=O)COC(=O)c1ccccc1C(=O)c1ccccc1)c1ccccc1	i	i	i	i	i	i
CNC(=S)N1CCN(c2cccc(OC)c2)CC1	i	i	i	i	i	33
COc1ccc2c(c1)OC[C@H]1[C@H]2N2C(=O)c3ccccc3NC(=O)[C@@]2(C)[C@H]1c1ccccc1	i	i	i	i	i	56.4
CCCC(=O)Nc1ccc(C(=O)N2CCCC2)cc1	i	i	i	24	i	i
COc1cc(/C=C2\SC(=S)N(NS(=O)(=O)c3ccccc3)C2=O)ccc1O	i	16	i	i	i	i
CC1=[N+](C)c2c(ccc3cccnc23)C1(C)C	i	15.8	i	34.4	i	35.2
O=C(CCl)N(c1ccccc1)c1c[nH]c2ccccc12	i	i	i	i	i	i
CCOc1ccc(NC(=O)COC(=O)Cn2nc(C)c([N+](=O)[O-])c2C)cc1OCC	i	i	i	i	i	i
Cc1ccc(NC(=O)C2CCN(S(=O)(=O)c3c(C)nn(C)c3C)CC2)c(Cl)c1	i	i	i	37	i	i
Cc1cccc(NC(=O)CSCC(=O)NNC(=O)c2ccoc2C)c1	i	i	i	i	23	i
Cc1ccc(-n2c(O)c(C=NCc3ccccn3)c3ccccc3c2=O)cc1	i	i	i	i	i	i
C[C@H]1COC2=C1C(=O)C(=O)c1c2ccc2c1CCCC2(C)C	i	i	i	i	i	i
CCN(CC)CCCN(Cc1cc2cc3c(cc2[nH]c1=O)OCO3)C(=S)NCCCOC	i	i	i	24	i	i

Bioassay records as filed in PubChem BioAssay.
